For eight molecules, growth results are on record in PubChem BioAssay (NCI).

Among the test systems are HT29 colon; SNB-75 CNS; U251 CNS; PC-3 prostate; SK-MEL-5 melanoma; UACC-62 melanoma; LOX IMVI melanoma; SK-MEL-28 melanoma; SK-MEL-2 melanoma; EKVX NSCLC; SN12C renal; UO-31 renal; TK-10 renal; ACHN renal; CAKI-1 renal; A498 renal; CCRF-CEM leukemia; MOLT-4 leukemia; SR leukemia.
Holding throughout (test): NCI-60 one-dose screen, 48 h (100 = growth as untreated, 0 = no growth, -100 = all killed)
Common to all, as to conditions: 10 µM unless noted

Compounds without any hit were thinned out: in the full panel of roughly 83,000, 20% have a hit.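 Plates (96-well) were seeded with cells, treated with compound at one concentration, and incubated for 48 hours before percent growth was determined.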 Values without a mark were called inactive. Activity calls are given as the source filed them. The calls were made as follows: active = growth percent below 10; inactive = the rest.

Consider `Cc1ccc(NC(=O)Nc2ccc(-c3cccnc3)cc2N2CCC(CO)CC2)cc1`, for which the growth with HT29 colon is 5.68% (active); with SNB-75 CNS, 15.3%; in the experiment with U251 CNS it was 11.3%; in the experiment on PC-3 prostate it was 51.8%; with SK-MEL-5 melanoma it was -46.1% (active); in the experiment on UACC-62 melanoma it was 4.73% (active). The growth with LOX IMVI melanoma is 33.3%; with SK-MEL-28 melanoma, 9.36% (active); with SK-MEL-2 melanoma, 33.7%; with EKVX NSCLC, 55.5%; in the experiment with SN12C renal, 41%; in the experiment with UO-31 renal, 81.2%. In addition, the growth is 16.5% in the experiment on TK-10 renal; 81.2% in the experiment with ACHN renal; 42.2% in the experiment on CAKI-1 renal; -36.2% (active) in the experiment on A498 renal; 34.7% in the experiment with CCRF-CEM leukemia; 17.6% with MOLT-4 leukemia. The growth in the experiment on SR leukemia was 17.1%.

For the molecule `CCCC[N+](CCCC)=c1ccc2nc3c(C)cc(N(CC)CC)cc3sc-2c1`, the growth was -68.6% (active) with HT29 colon; -0.166% (active) with SNB-75 CNS; -11.3% (active) with U251 CNS; -13.9% (active) with PC-3 prostate; -96.9% (active) in the experiment with SK-MEL-5 melanoma; -35.7% (active) in the experiment with UACC-62 melanoma. The growth is -70.4% (active) in the experiment on LOX IMVI melanoma; -2.53% (active) in the experiment with SK-MEL-28 melanoma; -51% (active) in the experiment on SK-MEL-2 melanoma; 4.13% (active) in the experiment with EKVX NSCLC; -3.26% (active) with SN12C renal; 0.703% (active) in the experiment on UO-31 renal. Further, the growth is 3.75% (active) with TK-10 renal; -34.1% (active) in the experiment on ACHN renal; -2.5% (active) in the experiment on CAKI-1 renal; -5.54% (active) in the experiment on A498 renal; -15.7% (active) in the experiment with CCRF-CEM leukemia; -20.1% (active) with MOLT-4 leukemia. For the same molecule, the growth with SR leukemia is -18.2% (active).

With `CC(CCC(=O)O)(NC(=O)c1ccc([N+](=O)[O-])cc1)C(=O)O` (stereo not given), the growth in the experiment with HT29 colon is 109%; with SNB-75 CNS, 91.6%; in the experiment with U251 CNS it was 104%; in the experiment on PC-3 prostate, 98.4%; in the experiment on SK-MEL-5 melanoma, 101%; with UACC-62 melanoma it was 109%. The growth in the experiment on LOX IMVI melanoma is 97.1%; in the experiment with SK-MEL-28 melanoma it was 107%; in the experiment on SK-MEL-2 melanoma, 108%; with EKVX NSCLC it was 114%; in the experiment with SN12C renal, 107%; in the experiment with UO-31 renal it was 86.2%. The growth is 106% in the experiment on TK-10 renal; 125% in the experiment with ACHN renal; 108% in the experiment with CAKI-1 renal; 108% in the experiment with A498 renal; 103% in the experiment with CCRF-CEM leukemia; 93.6% in the experiment on MOLT-4 leukemia.

As to `CCC1=C(c2ccc(OC)cc2)C(C)(C)Oc2cc(O)c(CN3CCCC3)cc21`, the growth in the experiment with HT29 colon was 66.6%; with SNB-75 CNS, 75%; with U251 CNS, 82.5%; in the experiment with PC-3 prostate, 70.5%; with SK-MEL-5 melanoma, 67%; in the experiment on UACC-62 melanoma, 90.1%. The growth in the experiment on LOX IMVI melanoma was 59.3%; in the experiment on SK-MEL-28 melanoma, 101%; with SK-MEL-2 melanoma, 86.3%; with EKVX NSCLC it was 85.2%; in the experiment on SN12C renal, 77.8%; with UO-31 renal, 55.8%. Besides, the growth with TK-10 renal is 94.3%; with ACHN renal, 82.6%; in the experiment on CAKI-1 renal, 83.2%; in the experiment with A498 renal it was 59.5%; in the experiment with CCRF-CEM leukemia, 69.2%; with MOLT-4 leukemia it was 66.3%. Also, in the experiment on SR leukemia, the growth was 9.49% (active).

Consider `Cc1nnc(Nc2ccc(NC(=O)Nc3ccc(Cl)cc3)cc2)c2ccccc12`, for which the growth in the experiment on HT29 colon is 2.24% (active); with SNB-75 CNS, 68.1%; with U251 CNS it was 5.4% (active); in the experiment with PC-3 prostate, 22.8%; with SK-MEL-5 melanoma, 52.3%; with UACC-62 melanoma, -34.4% (active). Besides, the growth in the experiment on LOX IMVI melanoma is -27.3% (active); in the experiment on SK-MEL-28 melanoma, -11.9% (active); in the experiment on SK-MEL-2 melanoma, 44%; with EKVX NSCLC, 44.2%; in the experiment on SN12C renal it was 60.1%; in the experiment with UO-31 renal, 51.2%. For the same molecule, the growth in the experiment on TK-10 renal is 51.7%; with ACHN renal it was 58.8%; with CAKI-1 renal, 33.9%; in the experiment with A498 renal it was 35.4%; in the experiment on CCRF-CEM leukemia, 11%; with MOLT-4 leukemia, 9.76% (active). The growth with SR leukemia is -3.51% (active).

Take `C=C1CC[C@@H]2[C@](C)(COC(C)=O)[C@H](OC(C)=O)CC[C@@]2(C)[C@@H]1CC(Nc1ccc(S(=O)(=O)Nc2cc(C)on2)cc1)C1=CCOC1=O` (stereo not given in full): the growth was -11% (active) in the experiment with HT29 colon; 59.4% in the experiment with SNB-75 CNS; 30% in the experiment with U251 CNS; 70.8% in the experiment with PC-3 prostate; 44.1% in the experiment on SK-MEL-5 melanoma; 19.8% with UACC-62 melanoma. Further, the growth was -72.7% (active) in the experiment with LOX IMVI melanoma; 38.1% with SK-MEL-28 melanoma; 63% in the experiment with SK-MEL-2 melanoma; 81.9% in the experiment on EKVX NSCLC; 31.8% in the experiment with SN12C renal; 56.9% with UO-31 renal. The growth in the experiment with TK-10 renal was 58.4%; in the experiment with ACHN renal, 19.5%; in the experiment with CAKI-1 renal, 44%; with A498 renal it was 98.6%; in the experiment on CCRF-CEM leukemia, -19.1% (active); in the experiment on MOLT-4 leukemia, -7.86% (active). In addition, in the experiment on SR leukemia, the growth was 1.4% (active).

For the molecule `N#CCCCCCn1c2ccccc2c2c3c(c4c5ccccc5[nH]c4c21)C(=O)N(O)C3=O`, the growth in the experiment on HT29 colon is 3.99% (active); in the experiment on SNB-75 CNS it was 29.4%; with U251 CNS it was -46.2% (active); in the experiment on PC-3 prostate it was -3.49% (active); in the experiment with SK-MEL-5 melanoma, -97% (active); with UACC-62 melanoma it was -35.7% (active). Also, the growth in the experiment with LOX IMVI melanoma was -81% (active); in the experiment on SK-MEL-28 melanoma, -2.36% (active); with SK-MEL-2 melanoma it was 3.52% (active); in the experiment on EKVX NSCLC, 46%; in the experiment on SN12C renal, 6.13% (active); with UO-31 renal it was -44.9% (active). In addition, the growth in the experiment on TK-10 renal was 22%; with ACHN renal, -81.6% (active); in the experiment with CAKI-1 renal it was -59.9% (active); in the experiment with A498 renal, -76.3% (active); in the experiment on CCRF-CEM leukemia, -1.67% (active); in the experiment on MOLT-4 leukemia it was -21.3% (active). For the same molecule, in the experiment on SR leukemia, the growth is -9.51% (active).

For the molecule `CCc1[nH]nc(-c2ccc(OC)cc2)c1-c1ccccc1OCCN(CC)CC`, the growth in the experiment with HT29 colon is 85.9%; in the experiment with SNB-75 CNS, 60.4%; in the experiment with U251 CNS, 96%; in the experiment on PC-3 prostate, 76%; in the experiment on SK-MEL-5 melanoma it was 85.2%; in the experiment with UACC-62 melanoma, 106%. For the same molecule, the growth was 80.2% in the experiment on LOX IMVI melanoma; 107% in the experiment with SK-MEL-28 melanoma; 95.5% in the experiment on SK-MEL-2 melanoma; 94.5% in the experiment on EKVX NSCLC; 96.5% in the experiment with SN12C renal; 67.3% with UO-31 renal. Besides, the growth in the experiment on TK-10 renal is 109%; in the experiment on ACHN renal, 98.5%; in the experiment on CAKI-1 renal, 89%; with A498 renal, 80.7%; in the experiment with CCRF-CEM leukemia it was 84.5%; in the experiment on MOLT-4 leukemia, 85.8%.
